A selection: hits, their analogues and other compounds. The true share with any hit is near 3.6%.
Sfp inh = Sfp phosphopantetheinyl transferase inhibition | Q9F4F7 | Biochemical Sfp PPTase activity, qHTS | Potency, µM, inactives show largest response in the series, negative = inhibition, actives largely listed as inhibitors | actives 3.5% (n = 310,000) | AID 1490;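 also: the enzyme is Sfp with the accession as filed and its product quenches rhodamine fluorescence; 0% = enzyme reaction without inhibitor and -100% = no enzyme wells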
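Fluorescence-quenching assay: 15 nM Sfp-PPTase preincubated 15 min at room temperature with compound, then 5 uM rhodamine-CoA and 12.5 uM BHQ-2-labelled YbbR peptide added. Fluorescence (ex 525/em 598 nm) read at start and after 30 min; difference gives rate.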
JMJD2E inh = blocks human JMJD2E demethylase activity | B2RXH2 | JMJD2E catalytic domain, FDH-coupled NADH fluorescence (FDH is formaldehyde dehydrogenase) | Potency, µM (top dose mostly 57.1 µM), for the others: top-dose activity change, negative = inhibition, hits mostly inhibitors | actives 1.6% (n = 230,000) | AID 2147; active = well fitted inhibition curve with a large enough effect, not every such curve was filed as active; inconclusive = small, poorly fitted or top-dose-only effect, or another doubt; inactive = no such curve, though single readings can be large or run the other way;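 also: 0% = wells with enzyme and -100% = buffer wells without enzyme; nearly all actives have a fitted effect of over 50% in size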
IMPase Li inh = membrane-permeable IMPase blocker, potentiated with lithium; actives 0.35% (n = 210,000); CHO-M1 cells, IP1 TR-FRET (IP-One), carbachol + lithium; Potency, µM (doses to about 59.4 µM), without a hit: at the top dose activity, negative = IMPase inhibition, most hits filed as inhibitors;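 also: IP1 builds up when IMPase is blocked and the TR-FRET signal falls; plate controls were basal vehicle for no effect and high inhibitor control for full effect; nearly all actives have a fitted effect of over 50% in size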
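IP1 accumulation measured by competitive TR-FRET in lysed CHO-M1 cells after 30 min compound exposure at 37C, with a small lithium addition to potentiate weak responses. Hill-equation AC50 from ratio and donor-channel data.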
KAT2A inh = blocks human GCN5L2 histone acetyltransferase. Q92830. GCN5L2 HAT assay, ThioGlo1 CoA-SH fluorescence. Potency, µM (highest dose often 58.9 µM), without a hit: top-dose activity change, negative = inhibition, most hits filed as inhibitors. actives 0.21% (n = 390,000). AID 504327; also: % is scaled to controls: 0 for no effect and ±100 for the full control effect
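Preincubate 20nM GCN5L2 with compound 15 min, RT → add 50uM ThioGlo1 + 75uM H3(1-25) + 70uM acetyl-CoA → read fluorescence 0 and 20 min. Primary qHTS; fluorescent artifacts likely.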
Epigenetic derep = regulators of epigenetic silencing causing reporter derepression in mouse cells; AID 1865; murine LDR cells, GFP reporter derepression, 30 h; Potency, µM (highest dose often 53.9 µM), without a hit: at the highest dose GFP activation, actives largely listed as activators; actives 0.2% (n = 280,000); also: % of control where 0% means no effect; nearly all actives have a fitted effect of over 60% in size
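Derepression of a silenced CMV-GFP reporter in murine LDR cells is scored by enumerating GFP-positive cells with a laser-scanning microplate cytometer after 30 hours of treatment at 37 C.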
NPSR antag = antagonists of human neuropeptide S receptor cAMP signaling; CHO-NPSR cells, cAMP TR-FRET, antagonist mode; Potency, µM (titrated, usually from 38.3 µM), for inactives: at the highest dose activity change, negative = inhibition, usual class: inhibitors; actives 1% (n = 220,000); AID 1461; also: % is scaled to controls: 0 for no effect and ±100 for the full control effect; nearly all actives have a fitted effect of over 50% in size
Target sequence (Q6W5P4 whole entry, looked up): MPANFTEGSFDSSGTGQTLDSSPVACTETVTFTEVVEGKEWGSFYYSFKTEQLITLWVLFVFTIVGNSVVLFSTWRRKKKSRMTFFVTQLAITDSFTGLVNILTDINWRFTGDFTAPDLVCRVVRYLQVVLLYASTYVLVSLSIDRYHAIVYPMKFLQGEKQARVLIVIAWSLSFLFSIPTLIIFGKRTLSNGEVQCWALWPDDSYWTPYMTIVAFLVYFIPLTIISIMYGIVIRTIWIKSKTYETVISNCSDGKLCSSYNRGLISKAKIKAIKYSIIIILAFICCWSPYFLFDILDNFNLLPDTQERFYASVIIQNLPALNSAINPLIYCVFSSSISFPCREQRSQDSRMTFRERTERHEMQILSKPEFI
An asterisk follows results filed as active; ? = inconclusive; / = no result shown; ! = a repeat was not active; [ ] = another dose, or the depositor's remark. Unless noted, calls follow the shape of the dose curve; as a rule, active = well fitted curve in the direction sought with a large enough effect; inconclusive = small, poorly fitted or top-dose-only effect, or another doubt; inactive = no such curve, though single readings can be large; an effect the other way counts as inactive or inconclusive. Potency is read from the fitted curve at half-maximal effect.

SMILES | Sfp inh | JMJD2E inh | IMPase Li inh | KAT2A inh | Epigenetic derep | NPSR antag
C=CCOC(=O)COc1cc(C)cc2oc(=O)c3c(c12)CCC3 | 11% | ? | 11%[38.3 µM] | -3% | 7% | ?
Cn1cc(C(=O)N2CCCCC2)c2ccccc21 | 25% | -9% | -4% | -7% | -1% | 4%
O=c1ccc2cc(O[C@@H]3O[C@@H](CO)[C@H](O)[C@@H](O)[C@@H]3O)c(O)cc2o1 | 4% | / | / | 22µM* | / | /
COC(=O)c1ccccc1N=Cc1c(O)[nH]c(=S)[nH]c1=O | -24% | ? | 11µM* | -4% | -2% | -51%
CC(C)CC(=O)C[C@H](O)C(Cl)(Cl)Cl | / | / | 7% | / | / | /
CON(C)C(=O)Nc1ccc(Br)c(Cl)c1 | -8% | / | / | 25% | / | /
CCN1C(=O)NC(=O)/C(=C\c2cn(CC(=O)N3CCCC3)c3ccccc23)C1=O | 56µM* | / | / | -13% | / | /
CCOC(=O)C1CCN(/C=C2\C(=O)NC(=S)N(CC)C2=O)CC1 | 79µM* | 0% | -8% | -3% | -2% | 34%
CCOC(=O)CBr | / | / | 3% | / | / | /
CC(C)c1nccn1Cc1ccc(Cl)cc1Cl | / | / | -1% | / | / | /
Brc1c(NC2=NCCN2)ccc2nccnc12 | -8% | 20µM* | 0% | -5% | 1% | 11%
O=P(C(Cl)Cl)(N1CCOCC1)N1CCOCC1 | 20% | / | / | 0% | / | /
CC(=O)Nc1ccc(N(C(=O)Cn2nnc3ccccc32)C(C(=O)NC2CCCC2)c2ccc(O)c(O)c2)cc1 (stereo unspecified) | -14% | 7.9µM* | 5% | -2% | -1% | -14%
CCOC(=O)C1CCN(/C=C2/C(=O)NC(=S)N(c3cccc(OC)c3)C2=O)CC1 | 0% | 8% | 1% | -2% | -2% | 7%
O=c1c2ccccc2nc(/C=C/c2ccccc2)n1-c1ccc(O)cc1 | 11% | / | / | -14% | / | /
COc1ccc(N2C(=O)/C(=C/c3ccc(OC)c(OC)c3)C(=O)NC2=S)cc1 | -94% | / | / | -16% | / | /
O=S1(=O)N(CCN2CC=C(c3c[nH]c4cc(F)ccc34)CC2)c2cccc3c2N1CCC3 | / | 16µM* | 13% | ? | 0% | ?
Cn1cc(C(=O)C(=O)N[C@H]2CN3CCC2CC3)c2ccccc21 | 56µM*! | -2% | 3% | ? | 3% | /
CN1C(=O)NC(=O)/C(=C/c2ccc([N+](=O)[O-])o2)C1=O | 18µM* | ? | / | -2% | 4% | 27%
COP(=O)(OC)c1nc(-c2cccc3ccccc23)oc1N1CCOCC1 | -12% | -1% | ? | 28µM* | -1% | -13%
CC[C@@H](CO)NC(=O)[C@H]1C=C2c3cccc4c3c(cn4C)C[C@H]2N(C)C1 | 56µM* | ? | -4% | -22% | -1% | ?
CC(C)n1c(=O)c(C=Nc2ccc(S(N)(=O)=O)cc2)c(O)n(Cc2ccco2)c1=O | 16% | ? | -2% | 0% | 0% | 4%
C[N+]1(C)C2CCC1CC(OC(=O)C(CO)c1ccccc1)C2 (stereo unspecified) | 13% | 10µM*! | 34% | 1% | 0% | -12%[46.1 µM]
CC1CC2CCC(O2)C(C)C(=O)OC(C)CC2CCC(O2)C(C)C(=O)OC(C)CC2CCC(O2)C(C)C(=O)OC(C)CC2CCC(O2)C(C)C(=O)O1 (stereo unspecified) | 8% | / | / | -14% | / | /
CC(=O)N1CC[N+](C)(C)CC1 | 0% | 11µM* | -11% | 20µM* | 0% | /
COc1ccc(CCNCc2ccncc2)cc1OC | 45µM* | ? | 11%[38.3 µM] | 0% | 1% | -6%[46.1 µM]
COc1cc2c(c(OC)c1OC)-c1ccc(O)cc1[C@@H](NC(C)=O)CC2 | / | / | / | -7% | / | /
CCCN1CCc2cc(O)cc3c2[C@H]1Cc1ccc(O)c(O)c1-3 | / | / | / | -14% | / | /
